What was measured:
[1] = biological target: T1, Serine/threonine-protein kinase TAO2 (Homo sapiens) (UniProt Q9UL54); conditions: at 1 µM
T1 sequence (whole entry): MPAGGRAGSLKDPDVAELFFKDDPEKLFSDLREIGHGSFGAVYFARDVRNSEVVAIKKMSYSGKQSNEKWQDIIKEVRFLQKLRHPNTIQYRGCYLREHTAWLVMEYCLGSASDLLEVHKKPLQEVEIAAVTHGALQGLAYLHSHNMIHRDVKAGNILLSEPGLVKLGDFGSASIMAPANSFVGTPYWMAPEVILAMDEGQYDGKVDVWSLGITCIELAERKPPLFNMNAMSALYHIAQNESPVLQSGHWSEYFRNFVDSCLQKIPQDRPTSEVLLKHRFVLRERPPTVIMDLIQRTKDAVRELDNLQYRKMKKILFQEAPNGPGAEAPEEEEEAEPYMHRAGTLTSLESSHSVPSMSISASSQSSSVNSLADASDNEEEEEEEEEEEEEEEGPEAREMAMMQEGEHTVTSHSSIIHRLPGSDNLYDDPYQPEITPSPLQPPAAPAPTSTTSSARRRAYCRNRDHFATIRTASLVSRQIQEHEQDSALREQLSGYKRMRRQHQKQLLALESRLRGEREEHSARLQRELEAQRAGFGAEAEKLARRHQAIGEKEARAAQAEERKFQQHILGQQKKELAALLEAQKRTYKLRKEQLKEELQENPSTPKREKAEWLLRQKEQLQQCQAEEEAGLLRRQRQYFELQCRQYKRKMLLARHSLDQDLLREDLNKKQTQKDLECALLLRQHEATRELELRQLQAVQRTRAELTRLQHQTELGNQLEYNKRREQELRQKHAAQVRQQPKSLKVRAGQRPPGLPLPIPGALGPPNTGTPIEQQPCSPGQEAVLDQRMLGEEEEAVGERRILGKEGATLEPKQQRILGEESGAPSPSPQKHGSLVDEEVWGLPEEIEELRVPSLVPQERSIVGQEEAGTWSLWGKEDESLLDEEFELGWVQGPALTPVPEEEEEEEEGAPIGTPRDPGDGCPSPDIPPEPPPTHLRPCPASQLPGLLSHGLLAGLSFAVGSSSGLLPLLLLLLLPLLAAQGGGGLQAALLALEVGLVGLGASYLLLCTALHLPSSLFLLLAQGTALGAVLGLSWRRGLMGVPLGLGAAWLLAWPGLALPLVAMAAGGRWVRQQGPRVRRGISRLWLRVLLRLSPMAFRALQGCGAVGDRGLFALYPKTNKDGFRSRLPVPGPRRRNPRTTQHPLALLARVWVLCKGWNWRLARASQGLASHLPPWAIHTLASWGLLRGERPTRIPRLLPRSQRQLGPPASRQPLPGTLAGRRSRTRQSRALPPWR

[2] = biological target: T1, Serine/threonine-protein kinase TAO2 (Homo sapiens); conditions: at 10 µM
[3] = biological target: T2, Serine/threonine-protein kinase TAO3 (Homo sapiens) (UniProt Q9H2K8); conditions: at 1 µM
T2 sequence (whole entry): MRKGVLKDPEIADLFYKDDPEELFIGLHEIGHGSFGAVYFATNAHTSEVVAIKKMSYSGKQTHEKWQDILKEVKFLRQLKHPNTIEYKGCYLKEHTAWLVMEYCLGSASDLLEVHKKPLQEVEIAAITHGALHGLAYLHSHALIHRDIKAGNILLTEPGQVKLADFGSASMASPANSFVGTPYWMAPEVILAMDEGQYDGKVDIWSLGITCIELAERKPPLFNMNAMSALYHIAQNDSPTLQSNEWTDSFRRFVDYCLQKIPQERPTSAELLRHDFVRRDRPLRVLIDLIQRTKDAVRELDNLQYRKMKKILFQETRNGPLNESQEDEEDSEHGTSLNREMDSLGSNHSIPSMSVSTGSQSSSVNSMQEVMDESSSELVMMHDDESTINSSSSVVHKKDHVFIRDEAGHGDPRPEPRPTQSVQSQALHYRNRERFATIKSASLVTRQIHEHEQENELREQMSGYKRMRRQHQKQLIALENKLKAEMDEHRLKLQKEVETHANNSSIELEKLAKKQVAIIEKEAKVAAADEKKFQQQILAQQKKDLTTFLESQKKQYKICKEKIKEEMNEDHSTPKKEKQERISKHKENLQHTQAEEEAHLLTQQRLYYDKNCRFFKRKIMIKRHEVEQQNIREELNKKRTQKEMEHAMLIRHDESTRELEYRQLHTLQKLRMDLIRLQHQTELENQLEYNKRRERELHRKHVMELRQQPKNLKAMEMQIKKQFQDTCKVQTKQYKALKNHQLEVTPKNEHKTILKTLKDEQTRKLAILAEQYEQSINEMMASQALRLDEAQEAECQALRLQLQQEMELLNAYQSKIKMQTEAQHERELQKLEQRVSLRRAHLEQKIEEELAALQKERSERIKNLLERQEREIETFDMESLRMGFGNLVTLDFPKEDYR

[4] = biological target: T2, Serine/threonine-protein kinase TAO3 (Homo sapiens); conditions: at 10 µM
[5] = biological target: T3, Serine/threonine-protein kinase TBK1 (Homo sapiens) (UniProt Q9UHD2); conditions: at 1 µM
T3 sequence (whole entry): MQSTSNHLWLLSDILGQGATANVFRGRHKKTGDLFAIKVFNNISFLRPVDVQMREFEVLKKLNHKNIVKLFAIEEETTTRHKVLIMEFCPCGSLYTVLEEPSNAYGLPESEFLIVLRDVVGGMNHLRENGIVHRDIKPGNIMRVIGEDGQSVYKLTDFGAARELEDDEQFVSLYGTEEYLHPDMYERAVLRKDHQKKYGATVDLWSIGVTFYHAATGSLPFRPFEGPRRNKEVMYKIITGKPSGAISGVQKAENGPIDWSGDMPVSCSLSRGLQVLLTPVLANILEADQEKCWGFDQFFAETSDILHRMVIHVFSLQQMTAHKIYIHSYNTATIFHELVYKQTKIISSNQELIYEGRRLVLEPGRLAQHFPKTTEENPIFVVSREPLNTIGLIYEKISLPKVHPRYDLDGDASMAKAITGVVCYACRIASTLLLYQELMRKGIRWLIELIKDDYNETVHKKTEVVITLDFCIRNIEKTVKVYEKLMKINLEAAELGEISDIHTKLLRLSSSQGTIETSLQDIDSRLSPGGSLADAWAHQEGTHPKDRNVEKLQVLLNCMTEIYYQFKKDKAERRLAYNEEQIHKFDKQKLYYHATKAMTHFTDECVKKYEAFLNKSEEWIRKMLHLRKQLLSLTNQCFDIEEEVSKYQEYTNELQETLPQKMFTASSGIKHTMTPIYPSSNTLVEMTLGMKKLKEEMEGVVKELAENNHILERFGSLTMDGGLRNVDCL

[6] = biological target: T3, Serine/threonine-protein kinase TBK1 (Homo sapiens); conditions: at 10 µM
[7] = biological target: T4, TGF-beta receptor type-1 (Homo sapiens) (UniProt P36897); conditions: at 1 µM
T4 sequence (whole entry): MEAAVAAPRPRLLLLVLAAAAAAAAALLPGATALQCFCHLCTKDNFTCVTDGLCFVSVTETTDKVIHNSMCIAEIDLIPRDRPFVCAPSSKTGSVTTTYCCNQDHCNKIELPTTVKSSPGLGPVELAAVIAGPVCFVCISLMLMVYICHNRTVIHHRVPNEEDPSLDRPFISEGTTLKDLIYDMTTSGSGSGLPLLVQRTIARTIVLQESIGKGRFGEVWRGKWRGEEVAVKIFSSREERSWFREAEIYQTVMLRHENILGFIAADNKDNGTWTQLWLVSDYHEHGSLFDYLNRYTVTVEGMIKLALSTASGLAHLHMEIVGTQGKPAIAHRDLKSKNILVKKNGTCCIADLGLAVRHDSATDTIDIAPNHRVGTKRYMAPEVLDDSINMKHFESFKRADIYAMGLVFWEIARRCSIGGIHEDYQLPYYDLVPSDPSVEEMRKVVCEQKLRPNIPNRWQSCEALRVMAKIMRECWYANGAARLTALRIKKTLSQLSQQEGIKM

[8] = biological target: T4, TGF-beta receptor type-1 (Homo sapiens); conditions: at 10 µM
[9] = biological target: Insulin-like growth factor 1 receptor (Homo sapiens) (UniProt P08069); conditions: at 1 µM
[10] = biological target: Insulin-like growth factor 1 receptor (Homo sapiens) (UniProt P08069); conditions: at 10 µM

Sequence of Insulin-like growth factor 1 receptor (Homo sapiens) (P08069 31-736 limits assumed): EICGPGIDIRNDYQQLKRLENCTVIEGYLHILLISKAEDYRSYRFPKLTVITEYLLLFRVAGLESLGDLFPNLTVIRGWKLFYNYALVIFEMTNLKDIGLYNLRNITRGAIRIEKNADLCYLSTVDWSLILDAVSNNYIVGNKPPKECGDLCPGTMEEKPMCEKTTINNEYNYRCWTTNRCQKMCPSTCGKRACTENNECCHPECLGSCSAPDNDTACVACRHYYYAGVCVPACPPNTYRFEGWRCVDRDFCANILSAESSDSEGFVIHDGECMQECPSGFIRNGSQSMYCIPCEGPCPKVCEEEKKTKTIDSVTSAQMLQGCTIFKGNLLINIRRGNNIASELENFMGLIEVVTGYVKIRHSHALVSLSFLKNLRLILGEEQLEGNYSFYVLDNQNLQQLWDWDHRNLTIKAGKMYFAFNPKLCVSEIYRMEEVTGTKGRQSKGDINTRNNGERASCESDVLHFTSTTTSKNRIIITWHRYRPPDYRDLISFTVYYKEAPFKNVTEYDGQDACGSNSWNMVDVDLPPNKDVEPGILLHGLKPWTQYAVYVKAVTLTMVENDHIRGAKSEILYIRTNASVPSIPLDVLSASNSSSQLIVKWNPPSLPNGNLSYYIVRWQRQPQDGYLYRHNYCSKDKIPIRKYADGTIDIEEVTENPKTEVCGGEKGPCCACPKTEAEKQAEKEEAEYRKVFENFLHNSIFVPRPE
Sequence of Insulin-like growth factor 1 receptor (Homo sapiens) (P08069 741-1367 limits assumed): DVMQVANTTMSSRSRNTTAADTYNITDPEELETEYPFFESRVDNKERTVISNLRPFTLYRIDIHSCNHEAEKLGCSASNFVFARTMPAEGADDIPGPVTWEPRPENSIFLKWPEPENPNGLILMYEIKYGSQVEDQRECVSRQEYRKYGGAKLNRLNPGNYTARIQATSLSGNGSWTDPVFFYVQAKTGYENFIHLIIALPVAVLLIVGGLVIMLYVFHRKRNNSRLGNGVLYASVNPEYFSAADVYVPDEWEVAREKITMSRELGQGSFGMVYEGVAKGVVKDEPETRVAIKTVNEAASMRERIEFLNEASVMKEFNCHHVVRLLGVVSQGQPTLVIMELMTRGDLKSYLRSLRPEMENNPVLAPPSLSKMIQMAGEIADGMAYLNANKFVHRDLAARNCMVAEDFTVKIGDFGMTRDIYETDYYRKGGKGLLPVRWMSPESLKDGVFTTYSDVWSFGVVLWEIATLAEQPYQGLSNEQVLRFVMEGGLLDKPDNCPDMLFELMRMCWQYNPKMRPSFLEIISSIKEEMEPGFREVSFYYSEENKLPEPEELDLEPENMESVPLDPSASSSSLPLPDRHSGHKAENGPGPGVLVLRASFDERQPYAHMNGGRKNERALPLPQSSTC

For `NC(=O)Nc1sc(-c2ccc(F)cc2)cc1C(N)=O`, the residual activity [1] was 39%, the residual activity [2] was 6% and the residual activity [3] was 61%. For the same molecule, the residual activity [4] was 16%, the residual activity [5] was 35% and the residual activity [6] was 6%. The residual activity [7] was 75%, the residual activity [8] was 74% and the residual activity [9] was 65%. It also gave a residual activity [10] of 19%.

Reference: ChEMBL document CHEMBL2218924, “A broad activity screen in support of a chemogenomic map for kinase signalling research and drug discovery” (Biochem J, 2013)
